The list is not random: actives were taken first. Their share in the collection is about 5.6%.
Six1-Eya2 inh: qHTS Assay for Inhibitors of the Six1/Eya2 Interaction; Homeobox protein SIX1 (Homo sapiens) + Protein phosphatase EYA2 (Homo sapiens), …; AlphaScreen GST-Six1/His-Eya2 binding, biochemical; active compounds read low; activity change, % (test concentration not listed); hit rate 0.56% among 360,000; AID 651725, 2012; in the data active means activity change below about -65%; inconclusive means mostly about -30% to -63%
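Homogeneous AlphaScreen proximity assay pairing GST-Six1 with His-tagged Eya2 (added as 5X mix: 250 nM and 500 nM) in 50 mM Tris pH 8.0, 300 mM NaCl, 1 mM TCEP. Glutathione donor and nickel acceptor beads; 1 h, 37 °C, dark.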
CtBP-E1A inh: qHTS Assay for Inhibitors of the CtBP/E1A Interaction; CtBP / adenovirus E1A interaction (AlphaScreen); AlphaScreen GST-E1A/His-CtBP binding, 1536-well; active compounds read low; activity change, % (test concentration not listed); hit rate 0.49% among 340,000; AID 651724, 2012; in the data active means activity change below about -65%; inconclusive means mostly about -30% to -63%
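Steps: dispense buffer (Tris pH 8.0, NaCl 300 mM, TCEP 1 mM, BSA, Tween 20); add 5X protein mix (GST-E1A, His-CtBP, 125 nM each); pin 23 nL compound; 2 h at 37 °C, dark; add 5X beads (50 ug/mL); 1 h; read.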
VP16 counter: VP16 counterscreen qHTS for inhibitors of ROR gamma transcriptional activity | hit rate 3.5% among 310,000 | AID 2546, 2010 | Potency, µM (doses to about 53.6 µM), inactives show at the highest dose activity, negative = inhibition, hits mostly inhibitors | Drosophila S2 Gal4-VP16 UAS-luciferase, luminescence, 20 h;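 further: Gal4-VP16 expression switched on by copper sulfate through the metallothionein promoter; potency means the concentration at half of the fitted maximal effect; nearly all actives have a fitted effect of over 50% in size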
RORg inh: qHTS for inhibitors of ROR gamma transcriptional activity; Nuclear receptor ROR-gamma (Mus musculus), P51450; Drosophila S2 Gal4-RORgamma UAS-luciferase reporter, 20 h; Potency, µM (series often up to 53.6 µM), without a hit: at the top dose activity change, negative = inhibition, hits mostly inhibitors; hit rate 5.4% among 310,000; AID 2551, 2010; further: potency means the concentration at half of the fitted maximal effect; nearly all actives have a fitted effect of over 60% in size
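ROR gamma transcriptional activity was tracked as Gal4-UAS luciferase output in stably transfected Drosophila Schneider cells, with compound added 1 hr before 700 uM copper sulfate induction and a 20 hr ambient-temperature incubation.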
PKM2 act: qHTS Assay for Activators of Human Muscle isoform 2 Pyruvate Kinase; Potency, µM (highest dose often 57.5 µM), for inactives: at the top dose activation, actives largely listed as activators; Pyruvate kinase PKM (Homo sapiens), P14618; purified PKM2, Kinase-Glo ATP luminescence, activation; response scale: 0% is enzyme alone, no compound; hit rate 0.34% among 260,000; further: potency means the concentration at half of the fitted maximal effect; nearly all actives have a fitted effect of over 55% in size
Target sequence (P14618 whole entry, looked up, canonical isoform): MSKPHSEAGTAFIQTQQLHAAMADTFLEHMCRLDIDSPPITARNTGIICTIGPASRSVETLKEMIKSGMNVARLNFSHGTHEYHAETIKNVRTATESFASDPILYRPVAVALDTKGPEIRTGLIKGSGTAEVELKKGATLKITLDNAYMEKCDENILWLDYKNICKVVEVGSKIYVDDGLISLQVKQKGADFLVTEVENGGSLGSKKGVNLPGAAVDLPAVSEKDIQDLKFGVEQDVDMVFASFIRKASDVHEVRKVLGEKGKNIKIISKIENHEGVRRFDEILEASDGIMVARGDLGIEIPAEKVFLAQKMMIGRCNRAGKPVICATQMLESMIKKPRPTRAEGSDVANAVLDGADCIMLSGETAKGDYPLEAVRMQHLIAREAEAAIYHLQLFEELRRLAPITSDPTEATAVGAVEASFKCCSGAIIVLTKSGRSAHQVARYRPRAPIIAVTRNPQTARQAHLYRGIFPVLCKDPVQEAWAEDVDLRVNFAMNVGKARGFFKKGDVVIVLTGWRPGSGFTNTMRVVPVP
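hPK-M2, >95% pure; 0.1 mM ADP / 0.5 mM PEP final; imidazole pH7.2 buffer w/ 7 mM MgCl2, 50 mM KCl; 1 h RT; Kinase-Glo lum. Intermediate enzyme activity for dual inhibitor/activator qHTS.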
* = called active by the depositor; ? = inconclusive; . = no result given. Unless noted, the call rests on the fitted dose curve; in most records, active means well fitted curve in the direction sought with a large enough effect; inconclusive means small, poorly fitted or top-dose-only effect, or another doubt; inactive means no such curve, though single readings can be large; an effect the other way counts as inactive or inconclusive. On the % scale 0 is the no-effect control and ±100 the full control effect.

SMILES | Six1-Eya2 inh | CtBP-E1A inh | VP16 counter | RORg inh | PKM2 act
O=C(O)c1cc(N/N=C/c2ccc(N3CCOCC3)cc2)ccc1Cl | 21.5 | . | ? | 7.08µM* | -6.2%
COc1ccc(CCOC(=O)c2ccc(NC(=O)CC#N)cc2)cc1 | -7.5 | -0.1 | -14.2% | 29.0% | -18.4%
C[C@H](NC(=O)c1nc[nH]c1C(=O)N[C@@H](C)c1ccccc1)C(=O)OC(C)(C)C | -0.6 | 1.3 | 6.31µM* | 2.82µM* | 0.8%
O=C(Nc1ccc2c(c1)OCO2)C1CCN(C(=O)c2ccc([N+](=O)[O-])cc2)CC1 | 11.0 | . | 22.2% | -25.1% | -2.1%
OCC#Cc1ncc(C(F)(F)F)cc1Cl | -8.0 | 4.3 | 12.6µM* | ? | 1.7%
O=c1c(-c2cc(F)cc(F)c2)nc2cnc(N3CCNCC3)nc2n1-c1ccccc1 | . | . | -6.6% | -5.6% | .
Cc1cccc(-n2ccnc2CN2CCN(C3CCCC3)C(CCO)C2)c1 (stereo not drawn) | 11.2 | . | -16.3% | -24.7% | 2.5%
Clc1ccccc1-c1ccc(/C=N/Nc2nncc(-c3ccccc3)n2)o1 | -7.5 | . | 10µM* | 1.41µM* | 7.3%
CC(=O)c1cccc(NC(=S)NC(=O)c2cccc(Cl)c2)c1 | -7.6 | -7.9 | 10µM* | 2.82µM* | -1.9%
Cc1cc2c(cc1S(=O)(=O)Nc1ccc(F)cc1)n(C)c(=O)c(=O)n2C | -2.1 | 1.2 | -2.7% | 43.4% | 2.51µM*

Compound activity (PubChem BioAssay)
